TSHR antag = Antagonists of the Thyroid Stimulating Hormone Receptor: HTS campaign; AID 504810, 2011; TSHR-expressing cells, TSH-stimulated cAMP HTRF, 2 h; stronger effect = lower value; 330,000 compounds, 0.2% hits; activity change, negative = inhibition, % at 11.5 µM; Thyrotropin receptor (Homo sapiens), P16473;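 active = activity change below a set negative limit, meaning inhibition stronger than a set level, cut at about -70% in these data; inconclusive = activity change between two set negative limits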
Target sequence (P16473 whole entry, looked up): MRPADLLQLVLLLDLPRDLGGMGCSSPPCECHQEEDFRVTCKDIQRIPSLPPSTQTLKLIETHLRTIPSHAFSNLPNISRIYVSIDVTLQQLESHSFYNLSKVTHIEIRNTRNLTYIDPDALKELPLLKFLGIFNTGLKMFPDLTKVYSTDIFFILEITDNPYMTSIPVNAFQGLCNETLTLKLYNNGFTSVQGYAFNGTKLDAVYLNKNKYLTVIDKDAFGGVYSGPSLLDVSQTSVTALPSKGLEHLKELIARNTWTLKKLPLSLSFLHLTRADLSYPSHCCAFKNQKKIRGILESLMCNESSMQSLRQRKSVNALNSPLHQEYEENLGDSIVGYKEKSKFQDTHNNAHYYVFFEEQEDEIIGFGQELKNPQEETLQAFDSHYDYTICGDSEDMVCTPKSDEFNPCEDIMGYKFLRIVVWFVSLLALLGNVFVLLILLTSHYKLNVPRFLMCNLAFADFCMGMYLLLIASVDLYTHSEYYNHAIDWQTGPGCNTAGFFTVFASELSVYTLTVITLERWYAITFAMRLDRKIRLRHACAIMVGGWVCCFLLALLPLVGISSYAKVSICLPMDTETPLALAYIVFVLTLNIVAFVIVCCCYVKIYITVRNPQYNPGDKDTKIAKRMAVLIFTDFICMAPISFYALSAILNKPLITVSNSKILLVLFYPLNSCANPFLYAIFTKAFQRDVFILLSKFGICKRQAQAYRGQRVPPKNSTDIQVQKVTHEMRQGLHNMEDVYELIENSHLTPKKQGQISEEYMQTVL
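Antagonism was scored as loss of TSH-driven cAMP in TSHR cells, stimulated with 4nM TSH (EC80) for 2 hours at 37 deg C and detected by homogeneous HTRF competition immunoassay.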
gsp ag = qHTS for Agonist of gsp, the Etiologic Mutation Responsible for Fibrous Dysplasia/McCune-Albright Syndrome: qHTS. gsp mutant cells, cAMP HTRF, 30 min. Potency, µM (highest dose often 76.9 µM), most hits filed as activators. 340,000 compounds, 0.13% hits. AID 624287, 2012; active = well fitted activation curve with a large enough effect; inconclusive = small, poorly fitted or top-dose-only effect, or another doubt; inactive = no such curve, though single readings can be large or run the other way; cell line not stated here;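 also: phosphodiesterase inhibitor Ro 20-1724 added with compounds to block cAMP breakdown; nearly all actives have a fitted effect of over 60% in size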
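Cells stably selected in G418 were plated at 2000/well, grown 16-24 hr, then given compounds in DMSO with the PDE inhibitor […] (300 uM solution added) for 30 min at 37C; cAMP was read by HTRF.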
RXFP1 ag = qHTS Assay for Agonists of the Relaxin Receptor RXFP1; HEK293T-RXFP1 cAMP TR-FRET, 30 min; response scale: percent of porcine relaxin response, buffer zero; Potency, µM (titrated, usually from 57.5 µM), hits mostly activators; 370,000 compounds, 0.3% hits; AID 2676, 2010; active = well fitted activation curve with a large enough effect; inconclusive = small, poorly fitted or top-dose-only effect; also: nearly all actives have a fitted effect of over 60% in size
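cAMP rise read by TR-FRET after 30 min, 37C compound exposure (up to 58 uM) in RXFP1-transfected HEK293 cells with Ro 20174 present. EC50 from Hill-equation fits, with 29 nM porcine relaxin as 100% and buffer as basal.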
gsp antagonist = qHTS for Antagonists of gsp, the Etiologic Mutation Responsible for Fibrous Dysplasia/McCune-Albright Syndrome: qHTS; gsp-mutant cells, cAMP HTRF, 30 min; Potency, µM (top dose mostly 76.9 µM), most hits filed as inhibitors; 340,000 compounds, 0.4% hits; calls by dose curve; cell line not stated here;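 also: intracellular cAMP measured with PDE inhibitor Ro 20-1724 present during compound exposure; nearly all actives have a fitted effect of over 65% in size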
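G418-selected cells were plated in DMEM/10% FBS for 16-24 h at 37C, then treated with compounds plus the PDE inhibitor […] (300 uM solution added) for 30 min at 37C. Intracellular cAMP was measured by HTRF after 30 min lysis at room temperature.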
RXFP1 antag = qHTS Assay for Antagonists of the Relaxin Receptor RXFP1; Relaxin receptor 1 (Homo sapiens), Q9HBX9; HEK293-RXFP1, relaxin-stimulated cAMP HTRF, 30 min; stronger effect = lower value; activity change, negative = inhibition, % at 57.5 µM; 350,000 compounds, 0.59% hits;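 active = activity change of -60% or lower, but not beyond a set lower limit; inconclusive = change between -60% and -40%, or beyond the set limit; inactive = change above -40%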
pAkt inh = HTS Assay for Inhibitors of Akt Phophorylation: Primary Screen; Neuro2A IGF-stimulated pAkt S473 HTRF, 20 min; stronger effect = lower value; activity change, % for hits at 50 µM; 360,000 compounds, 0.32% hits; AID 651550, 2012; in the data active = activity change below about -80%; inconclusive = mostly about -51% to -80%
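Single-point screen (50 µM final compound) in Neuro2A cells stimulated 20 min with 6 nM IGF at 37 deg C. After lysis, Ser473-phosphorylated Akt read by HTRF (ex 330 nm, em 615/665 nm) as the 665/615 ratio.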
Of the large screens only hits and unclear results are named; the others gave an inactive call. Hits are enriched below; roughly 1.3% of the tested compounds scored in any of these assays.

Cc1ccc(C(=O)NCC(=O)OCC(=O)N2CC(C)OC(C)C2)cc1 (stereo unspecified)	none
COC(CNC(=O)c1ccc(-n2c(=S)[nH]c3ccccc3c2=O)cc1)OC	RXFP1 antag -75
COc1cc(CNC(=O)CCC(=O)N2C[C@H]3C[C@H](C2)c2cccc(=O)n2C3)cc(OC)c1OC	none (no result: gsp ag, RXFP1 antag)
O=C(O)c1ccc2c3c(cccc13)C(=O)N(c1ccccc1)C2=O	none
O=C(Cn1cnc2c(nnn2-c2ccc(F)cc2)c1=O)NCC1CCCO1 (stereo unspecified)	gsp ag 10µM, RXFP1 ag inconclusive
COc1cccc(CN(CC(=O)NC2CCCC2)C(=O)c2csnn2)c1	none
O=C1c2[nH]nc(-c3ccccc3O)c2C(c2ccccc2F)N1Cc1ccco1 (stereo unspecified)	gsp ag inconclusive
OC1(c2ccc(Cl)c(Cl)c2)C[n+]2ccccc2N1Cc1ccccc1 (stereo unspecified)	RXFP1 antag -68.5
CCOC(=O)N1CCN(C(=O)c2ccc(-n3c(=S)[nH]c4ccccc4c3=O)cc2)CC1	gsp antagonist inconclusive, RXFP1 antag -107 (no result: pAkt inh)
O=C(NCCOC(=O)c1ccc([N+](=O)[O-])cc1)c1cccnc1	gsp ag 18µM, RXFP1 ag inconclusive
Cc1cc(C)cc(C(=O)NC(CC(N)=O)c2ccc(NCCN3CCCC3)c([N+](=O)[O-])c2)c1 (stereo unspecified)	TSHR antag -89 (no result: gsp ag, RXFP1 antag)
COc1ccc(OC)c(NC(=O)c2nc(S(=O)(=O)Cc3ccc(F)cc3)ncc2Cl)c1	RXFP1 antag -107 (no result: TSHR antag, gsp ag, gsp antagonist, pAkt inh)
Cc1cc(CNC(=O)COc2ccccc2)c2ccccc2n1	none
C[C@]12C=CC(=O)C=C1[C@@H](F)C[C@@H]1[C@@H]2[C@@H](O)C[C@@]2(C)[C@H]1CC[C@]2(O)C(=O)CO	none (no result: TSHR antag, gsp ag, RXFP1 ag, gsp antagonist, pAkt inh)
CCOC(=O)C(Cc1ccccc1)NC(=O)CCc1nnc2ccc(N3CCOCC3)nn12 (stereo unspecified)	gsp ag 20µM
CCNC(=O)C1(C)CCN(C(=O)c2ccccc2OC(F)(F)F)C1 (stereo unspecified)	none (no result: TSHR antag, gsp ag, RXFP1 ag, gsp antagonist, RXFP1 antag)
COC(=O)c1c(-c2ccc(Cl)cc2)noc1N1CCN(c2ccccc2OC)CC1	none (no result: TSHR antag, gsp ag, gsp antagonist, pAkt inh)
CCOc1ccc(NC(=O)c2ccc(N3CC4CC(C3)c3cccc(=O)n3C4)c(NC(=O)CCN3CCOCC3)c2)cc1 (stereo unspecified)	none
COc1cc(/C=C2\CC/C(=C\c3cc(OC)c(OC)c(OC)c3)C2=O)cc(OC)c1OC	none
O=C(/C=C/c1ccccc1)/C=C/c1ccccc1	RXFP1 antag -67
CC(=O)N1c2ccc(S(=O)(=O)N3CCC(C(=O)Nc4ccc(F)cc4)CC3)cc2CC1C (stereo unspecified)	gsp antagonist 10µM
COc1ccc(C(=O)Sc2ccc(Cl)cc2)cc1OC	pAkt inh -127.0%
O=C(NCCCN1CCOCC1)c1ccc2c(c1)N(Cc1ccc(Cl)cc1)C(=O)c1ccccc1S2=O (stereo unspecified)	TSHR antag -97.3
CC(=O)Nc1cccc(NC(=O)/C=C/c2ccc(S(=O)(=O)N3CCOCC3)cc2)c1	none (no result: RXFP1 ag)
COc1ccccc1CN(C)C(=O)c1cc(-c2cccs2)nc2ccccc12	gsp antagonist 40µM
Cc1ccc2[nH]c(=O)c(CN(Cc3ccco3)C(=O)N3CCOCC3)cc2c1	gsp antagonist inconclusive
COc1ccccc1C(C)NC(=O)CN(C)CC(=O)Nc1c(C)cccc1C (stereo unspecified)	none
CC1CN(c2cnn(C(C)C)c(=O)c2Cl)CC(C)O1 (stereo unspecified)	none
CCC1CCCCN1S(=O)(=O)c1ccc(C(=O)Nc2nnc(-c3cccs3)o2)cc1 (stereo unspecified)	gsp antagonist inconclusive, RXFP1 antag -73
COc1cc(OC)cc(C(=O)NCCNc2nc3cc(C)cc(C)c3cc2C#N)c1	none
COc1ccccc1NS(=O)(=O)c1cc(C)ccc1C	gsp antagonist 6.3µM
CCOc1cccc(C2c3c(-c4cc(C)ccc4O)n[nH]c3C(=O)N2Cc2ccco2)c1 (stereo unspecified)	RXFP1 antag -75.9 (no result: TSHR antag, gsp ag, gsp antagonist, pAkt inh)
CSc1ncc(Cl)c(C(=O)Nc2c(C(=O)c3ccc(C)cc3)oc3ccccc23)n1	none (no result: TSHR antag, gsp ag, gsp antagonist, RXFP1 antag, pAkt inh)
O=C1NN(c2ccc(F)c(Cl)c2)C(=O)/C1=C\c1cccc(OC(=O)c2cccs2)c1	RXFP1 antag -85.7
O=C(CN1CCN(C(=O)c2ccco2)CC1)Nc1ccc(Br)cc1	none (no result: gsp antagonist)
Cc1nc2sc(C(=O)Nc3ccc(F)cc3)c(N)c2c(-c2ccc(Br)cc2)c1C(=O)Nc1ccc(Cl)cc1	none (no result: TSHR antag, gsp ag, gsp antagonist, pAkt inh)
CCOC(=O)N1CCN(c2ccc(C(=O)c3ccccc3)cc2F)CC1	gsp antagonist 31.6µM
Cc1nn(CCCC(=O)NCc2ccc(F)cc2)c(=O)c2nccn12	gsp ag inconclusive, RXFP1 ag 28µM
COc1cc(/C=C2/CCCC(C(=O)C(F)(F)F)=C2O)ccc1O	none
O=C(CCC1COc2ccccc2O1)N1CCCC1 (stereo unspecified)	pAkt inh -100%
Cc1cccc(C)c1NC(=O)Cn1cnc2c(=O)n(C)c(=O)n(C)c21	gsp ag inconclusive
COc1ccc(OCCCC(=O)Nc2ccc(S(=O)(=O)N3CCOCC3)cc2)cc1	none
Cc1ccc(OCC(=O)NNc2c3ccccc3nc3ccccc23)cc1	gsp antagonist 28.2µM, RXFP1 antag -67.4
Cc1nn(CC(=O)N2CCc3ccccc32)c(C)c1S(=O)(=O)NC(C)(C)C	none (no result: RXFP1 ag)
Cc1ccc(O)c(-c2n[nH]c3c2C(c2ccccc2F)N(Cc2ccco2)C3=O)c1 (stereo unspecified)	RXFP1 antag -68.8 (no result: TSHR antag, gsp ag, gsp antagonist, pAkt inh)
CC(=O)c1ccc(-c2ccc(C(=O)N3CCN(c4ccc(F)cc4)CC3)o2)cc1	gsp antagonist 28µM
O=C(CCOc1ccccc1)N1CCCC(Nc2ccccc2)C1 (stereo unspecified)	none (no result: TSHR antag, RXFP1 ag, gsp antagonist)
Cc1ccc(C(=O)Nc2scc(-c3ccccc3)c2C(=O)O)cc1	none (no result: TSHR antag, RXFP1 ag)
O=C(c1ccccc1)c1ccc(N2CCN(C(=O)c3cccc(F)c3F)CC2)c(F)c1	TSHR antag inconclusive, gsp ag inconclusive, gsp antagonist 39.8µM
O=C(Nc1ccc(F)cc1)Nc1nnc(-c2ccncc2)s1	gsp antagonist inconclusive (no result: pAkt inh)
CC1CCCC(NC(=O)c2cccc(S(=O)(=O)NCc3ccccc3)c2)C1C (stereo unspecified)	none
O=C(Cc1ccc(NC(=O)C2CCN(C(=O)C3CCCCC3)CC2)cc1)Nc1ccc(C(=O)N2CCOCC2)cc1	none (no result: TSHR antag, gsp ag, RXFP1 ag, RXFP1 antag)
N#Cc1ccccc1Cn1cc(/C=C/[N+](=O)[O-])c2ccccc21	RXFP1 antag -65
